{"source": "PubChem BioAssay AID772", "about": "(SRMLSC, 2007)", "assay": "HT29 colon tumor cell growth inhibition, primary screen, imaging, high content imaging, 72 h, CellTiter-Glo (AID 772);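 on condensed nuclei: condensed means nuclear area below control median minus 1.5 SD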", "conditions": "HCS imaging cell count, at 10 µM, stronger effect = higher value; for condensed nuclei: measured here: percent cells with condensed nuclei", "key": {"[1]": {"conditions": "measured here: ATP CellTiter-Glo viability"}}, "note": "Hit rate of the full screen: of about 3,300 compounds, about 20 (0.6%) were called active.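 How the source made its calls: active means growth inhibition above 90%, meaning viable cell count cut by more than 90% versus vehicle controls; inactive means growth inhibition below 90%.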 The full list was thinned out, with actives kept by preference."}
{"compound": "COCCOC(=O)c1c(N)n(Cc2ccco2)c2nc3ccccc3nc12", "values": [{"measurement": "growth inhibition", "value": "-33.9% (inactive)"}, {"measurement": "growth inhibition", "setting": "[1]", "value": -49.5, "unit": "%"}, {"measurement": "condensed nuclei", "value": 3.83, "unit": "%"}]}
{"compound": "CC(C)(C)OC(=O)c1c(N)n(Cc2ccco2)c2nc3ccccc3nc12", "values": [{"measurement": "growth inhibition", "value": "44.5% (inactive)"}, {"measurement": "growth inhibition", "setting": "[1]", "value": 20.9, "unit": "%"}, {"measurement": "condensed nuclei", "value": 4.1, "unit": "%"}]}
{"compound": "CCCCn1c(O)c(C=NCCN2CCCCC2)c(=O)[nH]c1=O", "values": [{"measurement": "growth inhibition", "value": "4.76% (inactive)"}, {"measurement": "growth inhibition", "setting": "[1]", "value": -24.2, "unit": "%"}, {"measurement": "condensed nuclei", "value": 0.91, "unit": "%"}]}
{"compound": "CC(C)OC(=O)c1c(N)n(Cc2ccco2)c2nc3ccccc3nc12", "values": [{"measurement": "growth inhibition", "value": "31.4% (inactive)"}, {"measurement": "growth inhibition", "setting": "[1]", "value": -17.3, "unit": "%"}, {"measurement": "condensed nuclei", "value": 3.52, "unit": "%"}]}
{"compound": "CCCCOCCCn1c(N)c(C(=O)OC(C)COC)c2nc3ccccc3nc21", "note": "(stereo not given)", "values": [{"measurement": "growth inhibition", "value": "91.4% (active)"}, {"measurement": "growth inhibition", "setting": "[1]", "value": 77.2, "unit": "%"}, {"measurement": "condensed nuclei", "value": 11, "unit": "%"}]}
{"compound": "Clc1ccc(CSC(Cn2ccnc2)c2ccc(Cl)cc2Cl)cc1", "note": "(stereo not given)", "values": [{"measurement": "growth inhibition", "value": "57.5% (inactive)"}, {"measurement": "growth inhibition", "setting": "[1]", "value": 71.7, "unit": "%"}, {"measurement": "condensed nuclei", "value": 13.6, "unit": "%"}]}
{"compound": "CCCCOCCCn1c(N)c(C(=O)OCCOC)c2nc3ccccc3nc21", "values": [{"measurement": "growth inhibition", "value": "95.3% (active)"}, {"measurement": "growth inhibition", "setting": "[1]", "value": 57.5, "unit": "%"}, {"measurement": "condensed nuclei", "value": 17.2, "unit": "%"}]}
{"compound": "COc1ccc(C2SCC(=O)Nc3c2c(=O)[nH]n3C2CCCCC2)cc1", "note": "(stereo not given)", "values": [{"measurement": "growth inhibition", "value": "1.43% (inactive)"}, {"measurement": "growth inhibition", "setting": "[1]", "value": -9.94, "unit": "%"}, {"measurement": "condensed nuclei", "value": 12.4, "unit": "%"}]}
{"compound": "COCC(C)OC(=O)c1c(N)n(Cc2ccco2)c2nc3ccccc3nc12", "note": "(stereo not given)", "values": [{"measurement": "growth inhibition", "value": "44.2% (inactive)"}, {"measurement": "growth inhibition", "setting": "[1]", "value": 19.7, "unit": "%"}, {"measurement": "condensed nuclei", "value": 1.26, "unit": "%"}]}
{"compound": "CCN(CC)CCCNC(=O)c1c(O)c2ccccc2n(Cc2ccccc2)c1=O", "values": [{"measurement": "growth inhibition", "value": "84.5% (inactive)"}, {"measurement": "growth inhibition", "setting": "[1]", "value": 95.7, "unit": "%"}, {"measurement": "condensed nuclei", "value": 16, "unit": "%"}]}
